Experimental data from PubChem BioAssay AID2685 (National Center for Advancing Translational Sciences (NCATS), 2010).
Screen size: about 320,000 compounds; about 2,100 (0.66%) were called active. Not shown: some 53% with an inconclusive outcome. Calls follow the shape of the dose curve; as a rule, active = well fitted inhibition curve with a large enough effect in the signal ratio, with a control signal flat (not every such curve was filed as active); inconclusive = small, poorly fitted or top-dose-only effect, or effect the other way, or a change in a side signal; inactive = flat fitted curve, though single readings scatter; the % refers to the signal ratio. The entries come from a sample that favours actives as a whole.

Test: qHTS Assay for Lipid Storage Modulators in Drosophila S3 Cells;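 as to cell number change: cells counted by Cell Tracker Red CMTPX staining in the red channel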; as to lipid storage change, negative = inhibition: % is scaled to controls: 0 for no effect and ±100 for the full control effect
Details: BODIPY lipid droplet fluorescence, 18-24 h, cells fed with added oleic acid; cell number change: measured here: cell count max response; series mostly up to 46.1 µM; lipid storage change, negative = inhibition: at the top concentration
Excerpt: NIH Molecular Libraries Probe Production Centers Network [MLPCN] NIH Chemical Genomics Center [NCGC] MLPCN Grant: 1 R03 MH085686-01 Assay Submitter (PI): Beller, Mathias; Max-Planck-Institut fur Biophysikalische Chemie NCGC Assay Overview: Storing lipids as a reservoir for energy or the anabolism of elementary metabolites is a common feature of probably all cells and is conserved from bacteria to humans. The universal cellular lipid storage organelle is the so-called lipid storage droplet (LD). Although ubiquitous, LDs share a simple structure composed of a hydrophobic core that harbors the storage lipids, which is shielded by a droplet-specific phospholipid monolayer to which proteins are attached. The current model of LD biogenesis involves an incorporation of the lipid core into the membrane leaflets of the endoplasmic reticulum (ER) followed by a subsequent budding-like maturation of a LD, which ultimately pinches off. Once released, LD volume can increase by localized lipogenesis or fusion of existing droplet. Storage lipids are re-mobilized enzymatically by lipase activity. Lipase regulation in the adipocyte is heavily studied and involves multiple components including catecholamine signaling, the LD-associated proteins Perilipin and comparative gene identification (CGI-58) and at least two lipases named hormone sensitive lipase (HSL) and adipocyte triglyceride lipase (ATGL). LD regulation outside of the adipocyte is poorly understood and only few components are known. However, there is an urgent need to learn more about ectopic fat depots as mislocalized storage of lipids, for example in the liver or muscle, is an eminent health problem associated with insulin resistance or the metabolic syndrome. We developed a laser-scanning cytometer assay to enable 1,536-well screening and combined the results of the small molecules screen with an RNAi database based on lipid storage.
Triacsin C (Sigma-Aldrich T-4540), an inhibitor of long-chain fatty acyl CoA synthetase that blocks synthesis of triglycerides, was used as a positive control for lipid under-storage. A total of 23 nL of compound solution of different concentrations were transferred to the assay plates using a Kalypsys pin tool equipped with a 1,536-pin array containing 10-nL slotted pins (FP1S10, 0.457-mm diameter, 50.8 mm long; V&P Scientific). One microliter of oleic acid (400 uM) was added, and the plate was lidded with stainless steel rubber gasket lined lids containing pinholes. […] Fluorescence was detected by excitation of the fluorophores with a 488-nm laser on an Acumen Explorer (TTP Lab Tech). The total intensity in channel 2 (500-530 nm) reflected lipid droplet accumulation. Cells were detected using channel 3 (575-640 nm) with 5-um width and 100-um depth filters. The ratio of the number of objects in PMT channel 2 over the number of objects in PMT channel 3 was also calculated. Percent activity was computed relative to an internal control (100% inhibited lipid droplet deposition due to the presence of 20 uM Triacsin C), which was added to 32 wells/plate.
Potency is read from the fitted curve at half-maximal effect.

Row | SMILES | lipid storage change, negative = inhibition | cell number change [%] | Potency | outcome
1 | CCCCn1c(=O)[nH]c(=O)c2c1nc(-c1cc(Br)c(OCC)c(OC)c1)n2C | -29.7% (inactive) | 15 | – | –
2 | Cc1cccc(CN2CCC(C(=O)Nc3cccc(-c4cccc(F)c4)c3)CC2)n1 | -11.7% (inactive) | – | – | –
3 | CS(=O)(=O)N(CC(=O)NCC1CCCO1)c1ccc(F)c(Cl)c1 (stereo unspecified) | – | -13 | 14.6 µM (active) | –
4 | CCCc1cc(=O)oc2cc(OCC(=O)NCCc3c[nH]c4ccc(OC)cc34)ccc12 | – | -12 | 8.2 µM (active) | –
5 | CC(C)C[C@H](NC(=O)C1(c2ccccc2)CCN(C(=O)[C@H]2CSCN2C(=O)OC(C)(C)C)CC1)C(=O)O | -0.167% (inactive) | – | – | –
6 | CCOC(=O)C1CCN(C(=O)C(CCSC)NC(=O)COc2ccccc2)CC1 (stereo unspecified) | – | 22.1 | – | inactive
7 | CC(C)OP(=O)(OC(C)C)C(Nc1ccc(C(=O)O)cc1)c1ccccc1 (stereo unspecified) | -19.3% (inactive) | -10.6 | – | –
8 | COC(CNC(=O)c1ccc2nc(-c3ccccc3)c(-c3ccccc3)nc2c1)OC | 0.217% (inactive) | -6.61 | – | –
9 | O=C(Nc1ccc(F)cc1)N1CCCN(c2ccc(C(F)(F)F)cn2)CC1 | 5.76% (inactive) | -1.28 | – | –
10 | CCC(C(=O)NC1CCCCC1)n1c(SCc2cccc(C)c2)nc2ccncc21 (stereo unspecified) | 19.5% (inactive) | -1.51 | – | –
11 | O=C(c1ccccc1)N1CCn2c1nc1ccccc12 | -6.04% (inactive) | 7.4 | – | –
12 | O=C(Nc1nnc(SCC(=O)N2CCOCC2)s1)c1ccccc1 | -24.1% (inactive) | – | – | –
13 | Cc1cc(-n2c(C)cc(C(=O)COc3cc(F)ccc3[N+](=O)[O-])c2C)no1 | – | 1.91 | 8.2 µM (active) | –
14 | C/C(=C/Cc1c(O)cc2oc(C)cc(=O)c2c1O)COC1OC(CO)C(O)C(O)C1O (stereo unspecified) | -5.08% (inactive) | 6.97 | – | –
15 | O=C(NCC1CC1)c1onc(CSc2nc3ccccc3[nH]2)c1C(=O)NCC1CC1 | – | -10.5 | 11.6 µM (active) | –
16 | O=C1NCCN(Cc2ccc(Cl)c(F)c2)C1CC(=O)N1CCCCO1 (stereo unspecified) | 7.12% (inactive) | 5.73 | – | –
17 | OC(COc1ccc(OCC(O)CN2CCCCCC2)cc1)CN1CCCCCC1 (stereo unspecified) | 13.9% (inactive) | -8.16 | – | –
18 | CCCCC(=O)NC(c1ccc(C(C)C)cc1)c1ccc2cccnc2c1O (stereo unspecified) | – | -28.4 | 18.4 µM (active) | –
19 | O=S(=O)(c1ccc(Br)cc1)c1nc(-c2ccccc2)oc1NCCN1CCOCC1 | – | 2.89 | – | inactive
20 | CCOCCCN1CN(S(=O)(=O)c2ccc(Cl)cc2)c2nc3ccccc3nc21 | 14.5% (inactive) | -11.9 | – | –
21 | O=S(=O)(c1ccc2ccccc2c1)N1CCN(C2CCN(Cc3ccccc3)CC2)CC1 | – | 21 | 5.8 µM (active) | –
22 | Cc1ccccc1-c1nc(CSc2nc3c(c(=O)[nH]2)CCC3)c(C)o1 | – | -21.7 | – | inactive
23 | C=CCn1c(COc2cc(C)ccc2C(C)C)nnc1SCC(=O)c1c(N)n(C)c(=O)n(C)c1=O | 18.2% (inactive) | 25.2 | – | –
24 | COc1ccccc1N1CCN(C(=O)C(=O)c2cn(CC(=O)N3CCCC3)c3ccccc23)CC1 | -17.6% (inactive) | -2.59 | – | –

Row | SMILES | lipid storage change, negative = inhibition | cell number change [%] | Potency | outcome
25 | Cc1n[nH]c(C)c1S(=O)(=O)N1CCc2ccccc21 | 11.4% (inactive) | -2.98 | – | –
26 | Cc1nc(S(=O)(=O)N2CCN(C3c4ccccc4-c4ccccc43)CC2)cn1C | 10.6% (inactive) | 19.2 | – | –
27 | O=C(c1ccccn1)N1CCN(c2ccc(C(F)(F)F)cn2)CC1 | 1.09% (inactive) | -1.5 | – | –
28 | OCCNc1nc(NCc2ccccc2)c2ccccc2n1 | -19.2% (inactive) | -3.37 | – | –
29 | CC(=O)c1c(C)[nH]c(C(=O)Nc2nc(C)cs2)c1C | – | -7.81 | – | inactive
30 | CCOC(=O)[C@H]1[C@H]2COc3ccccc3[C@@H]2N2C(=O)c3ccc(Cl)cc3NC(=O)[C@@]12C | – | -18.8 | – | inactive
31 | CC(C)(C)c1ccc(C(=O)CCC(=O)NCc2ccccc2)cc1 | – | 6.25 | 14.6 µM (active) | –
32 | O=c1c([N+](=O)[O-])c(O)c2cccc3c2n1CCC3 | 14.8% (inactive) | -0.265 | – | –
33 | O=C(Cc1ccccc1)NC1CCN(C(=O)NCc2ccccc2)CC1 | -20.6% (inactive) | -0.661 | – | –
34 | O=C1C2C(c3cccc(/C=C/c4ccccc4)c3)CC=CC2C(c2ccc(C(F)(F)F)cc2)N1Cc1ccccc1 (stereo unspecified) | 9.24% (inactive) | -0.28 | – | –
35 | CC(=O)Nc1ccc(/C=C(\C#N)C(=O)NC2CCCCC2)cc1 | – | 6.15 | 20.6 µM (active) | –
36 | Oc1ccc(Br)cc1-c1cc(-c2ccccc2Cl)[nH]n1 | -22.2% (inactive) | -23.2 | – | –
37 | Cc1ccc(-c2nc(NCc3ccco3)n(C(=O)c3ccco3)n2)cc1 | -2.37% (inactive) | -0.0963 | – | –
38 | CN1CCN(NC(=O)c2cc(S(=O)(=O)Nc3ccc(Cl)cc3)ccc2Cl)CC1 | 19% (inactive) | 18.2 | – | –
39 | Cc1ccc(NC2OC(CO)C(O)C2O)cc1[N+](=O)[O-] (stereo unspecified) | -8.08% (inactive) | -2.09 | – | –
40 | NC(=NCc1ccco1)NC(=O)c1ccccc1 | – | 21.8 | 20.6 µM (active) | –
41 | C=CCN(C(=O)c1ccccc1)C1CCS(=O)(=O)C1 (stereo unspecified) | – | 22.7 | – | inactive
42 | COC(=O)[C@@H]1C2CCC(C(=O)Nc3ccccc3)(CC2)[C@@H]1C(=O)OC | – | – | – | inactive
43 | COC(=O)c1ccc(Cl)c(NC(=O)CN(c2ccccc2)S(=O)(=O)c2ccc(OC)cc2)c1 | -4.68% (inactive) | -1.49 | – | –
44 | CCc1ccc(OCC(=O)Nc2ccc3c(c2)COC3=O)cc1 | 16% (inactive) | 8.42 | – | –
45 | O=C(OCC(=O)N1CCCC1)c1cc(Cl)ccc1Cl | 5.2% (inactive) | 4.05 | – | –
46 | COc1ccc(N2CCN(C(=O)NC34CC5CC(CC(C5)C3)C4)CC2)cc1 | – | – | – | inactive
47 | COc1ccccc1N1CCN(C(=O)c2cc(C)oc2C)CC1 | -0.501% (inactive) | 9.51 | – | –
48 | CCN(CC)c1ccc(/C=N/NC(=O)C(O)(c2ccccc2)c2ccccc2)o1 | – | -15.7 | 20.6 µM (active) | –
